Records with an inconclusive call do not appear. Entries that show only a call come without a potency. The source made the active and inactive calls. Unless noted, calls follow the shape of the dose curve; as a rule, active = well fitted curve in the direction sought with a large enough effect; inconclusive = small, poorly fitted or top-dose-only effect, or another doubt; inactive = no such curve, though single readings can be large; an effect the other way counts as inactive or inconclusive.
Experiments:
[1] = S16 Schwann cell viability assay (CellTiter-Glo assay) (AID 624031); also: nearly all actives have a fitted effect of over 70% in size
In short: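 CellTiter-Glo ATP luminescence counter-screen in untransfected S16 rat Schwann cells, 24h compound exposure at 37 degree Celsius after overnight seeding (500-750 cells/well); response scaled between cell-free wells and DMSO (0% activity), curves classed by r2 and magnitude.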

AA1029 = experiment: qHTS profiling for inhibitors of Plasmodium falciparum proliferation (AID 504749); also: nearly all actives have a fitted effect of over 60% in size; details: P. falciparum in erythrocytes, SYBR Green DNA, 72 h; series mostly up to 28.7 µM
In short: (§1)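 Infected RBCs, 0.3% parasitemia/2.5% Hct final; cpd 72 h, 37 C, 5% CO2; lysis buffer with saponin/triton/SYBR Green I, o/n RT dark; FI 485/535; norm. to artemisinin (0.29 uM) and DMSO.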

ATS95 = experiment: as above; details: P. falciparum in erythrocytes, SYBR Green DNA, 72 h; series mostly up to 28.7 µM
In short: as §1

CP194 = experiment: as above; details: P. falciparum in erythrocytes, SYBR Green DNA, 72 h; series mostly up to 28.7 µM
In short: as §1

CP247 = experiment: as above; details: P. falciparum in erythrocytes, SYBR Green DNA, 72 h; series mostly up to 28.7 µM
In short: as §1

CP266 = experiment: as above; details: P. falciparum in erythrocytes, SYBR Green DNA, 72 h; series mostly up to 28.7 µM
In short: as §1

CP297 = experiment: as above; details: P. falciparum in erythrocytes, SYBR Green DNA, 72 h; series mostly up to 28.7 µM
In short: as §1

DFO2036 = experiment: as above; details: P. falciparum in erythrocytes, SYBR Green DNA, 72 h; series mostly up to 28.7 µM
In short: as §1

DIV14 = experiment: as above; details: P. falciparum in erythrocytes, SYBR Green DNA, 72 h; series mostly up to 28.7 µM
In short: as §1

GB4 = experiment: as above; details: P. falciparum in erythrocytes, SYBR Green DNA, 72 h; series mostly up to 28.7 µM
In short: as §1

P93_24 = experiment: as above; details: P. falciparum in erythrocytes, SYBR Green DNA, 72 h; series mostly up to 28.7 µM
In short: as §1

P94_40 = experiment: as above; details: P. falciparum in erythrocytes, SYBR Green DNA, 72 h; series mostly up to 28.7 µM
In short: as §1

PAD = experiment: as above; details: P. falciparum in erythrocytes, SYBR Green DNA, 72 h; series mostly up to 28.7 µM
In short: as §1

PC15 = experiment: as above; details: P. falciparum in erythrocytes, SYBR Green DNA, 72 h; series mostly up to 28.7 µM
In short: as §1

PC26 = experiment: as above; details: P. falciparum in erythrocytes, SYBR Green DNA, 72 h; series mostly up to 28.7 µM
In short: as §1

[2] = S16 Schwann cell PMP22 intronic element beta-lactamase assay (AID 624044; calls by dose curve; also: nearly all actives have a fitted effect of over 15% in size); details: S16 rat Schwann cells, PMP22 element beta-lactamase FRET, 24 h; ratio activity, negative = inhibition: at 38.3 µM (top of the series)
In short: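 Rat S16 Schwann cells with beta-Lac driven by a PMP22 intronic element, compound-treated 24 h at 37 °C. LiveBLAzer FRET B/G read: 460 nm normalized to potassium clavulanate vs DMSO; 535 nm FRET as viability; concentration-effect curves classified.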

ICS = experiment: qHTS profiling for inhibitors of Plasmodium falciparum proliferation (AID 504749); also: nearly all actives have a fitted effect of over 60% in size; details: P. falciparum in erythrocytes, SYBR Green DNA, 72 h; series mostly up to 28.7 µM
In short: as §1

AS120 = experiment: as above; details: P. falciparum in erythrocytes, SYBR Green DNA, 72 h; series mostly up to 28.7 µM
In short: as §1

SC27B = experiment: as above; details: P. falciparum in erythrocytes, SYBR Green DNA, 72 h; series mostly up to 28.7 µM
In short: as §1

TAB165 = experiment: as above; details: P. falciparum in erythrocytes, SYBR Green DNA, 72 h; series mostly up to 28.7 µM
In short: as §1
Potency is read from the fitted curve at half-maximal effect.

SMILES | Potency [1] | Potency (AA1029) | Potency (ATS95) | Potency (CP194) | Potency (CP247) | Potency (CP266) | Potency (CP297) | Potency (DFO2036) | Potency (DIV14) | Potency (GB4) | Potency (P93_24) | Potency (P94_40) | Potency (PAD) | Potency (PC15) | Potency (PC26) | Potency [2] | Potency (ICS) | Potency (AS120) | Potency (SC27B) | Potency (TAB165)
CC(C)=CC1C(C(=O)OCc2coc(Cc3ccccc3)c2)C1(C)C (stereo unspecified) | inactive | inactive | inactive | inactive | inactive | inactive | inactive | inactive | inactive | inactive | inactive | inactive | inactive | inactive | inactive | – | – | – | – | –
O=C1CC2OCC=C3CN4CC[C@]56c7ccccc7N1C5C2[C@H]3C[C@H]46 (stereo partly specified) | inactive | 10000 nM (active) | – | – | inactive | – | – | – | – | – | – | – | – | inactive | inactive | inactive | inactive | – | – | –
CC(=O)[C@H]1CC[C@H]2C3CC[C@H]4C[C@H](O)CC[C@]4(C)C3CC[C@]12C (stereo partly specified) | inactive | inactive | inactive | inactive | inactive | inactive | inactive | inactive | inactive | inactive | inactive | inactive | inactive | inactive | inactive | inactive | inactive | inactive | inactive | inactive
C[C@@H](N)[C@@H](O)c1ccc(O)c(O)c1 | 28700 nM (active) | inactive | inactive | inactive | inactive | inactive | inactive | inactive | inactive | inactive | inactive | inactive | inactive | inactive | inactive | inactive | inactive | inactive | inactive | inactive
COC(=O)C1C(OC(=O)c2ccccc2)CC2CCC1N2C (stereo unspecified) | inactive | inactive | inactive | inactive | inactive | inactive | inactive | inactive | inactive | inactive | inactive | inactive | inactive | inactive | inactive | inactive | inactive | inactive | inactive | inactive
CN(C)C1C(=O)C(C(N)=O)C(=O)C2(O)C(=O)C3C(=O)c4c(O)cccc4C(C)(O)C3C(O)C12 (stereo unspecified) | inactive | – | – | inactive | – | – | inactive | – | – | – | – | – | – | inactive | inactive | inactive | 2820 nM (active) | inactive | inactive | –
CCCCCCC(=O)O[C@H]1CC[C@H]2[C@@H]3CCC4CC(=O)C=C(C)[C@]4(C)[C@H]3CC[C@]12C (stereo partly specified) | inactive | inactive | inactive | inactive | inactive | inactive | inactive | inactive | inactive | inactive | inactive | inactive | inactive | – | inactive | inactive | 10000 nM (active) | inactive | inactive | inactive
COC(C(=O)C(O)C(C)O)C1Cc2cc3cc(OC4CC(OC5CC(O)C(OC)C(C)O5)C(OC(C)=O)C(C)O4)c(C)c(O)c3c(O)c2C(=O)C1OC1CC(OC2CC(OC3CC(C)(O)C(OC(C)=O)C(C)O3)C(O)C(C)O2)C(O)C(C)O1 (stereo unspecified) | inactive | 794 nM (active) | 708 nM (active) | 6750 nM (active) | 1780 nM (active) | – | 4260 nM (active) | 1000 nM (active) | 2390 nM (active) | 2130 nM (active) | 794 nM (active) | 708 nM (active) | 891 nM (active) | 2240 nM (active) | – | 79.4 nM (active) | 112 nM (active) | 794 nM (active) | 1000 nM (active) | 794 nM (active)
CN(C)[C@@H](Cc1ccccc1)c1ccccc1 | inactive | – | inactive | inactive | 10000 nM (active) | inactive | – | inactive | – | – | – | inactive | inactive | inactive | inactive | inactive | inactive | inactive | inactive | inactive
CC(CO)NC(=O)C1C=C2c3cccc4[nH]cc(c34)CC2N(C)C1 (stereo unspecified) | inactive | inactive | inactive | inactive | inactive | inactive | inactive | inactive | – | inactive | inactive | inactive | inactive | inactive | inactive | inactive | inactive | inactive | inactive | inactive
O=[N+]([O-])OC1CO[C@H]2C(O[N+](=O)[O-])COC12 (stereo partly specified) | inactive | inactive | inactive | inactive | inactive | inactive | inactive | inactive | inactive | inactive | inactive | inactive | inactive | inactive | inactive | inactive | inactive | inactive | inactive | inactive
C=C1CC2C(CC[C@]3(C)C(=O)CCC23)[C@]2(C)C=CC(=O)C=C12 (stereo partly specified) | inactive | inactive | inactive | inactive | inactive | inactive | inactive | inactive | inactive | inactive | inactive | inactive | inactive | inactive | inactive | – | inactive | inactive | inactive | inactive

From PubChem BioAssay (NCATS)
